Source: PubChem BioAssay
IP6K1 inhibitor: Primary qHTS assay for small molecule inhibitors of Inositol hexaphosphate kinase 1 (IP6K1); Inositol hexakisphosphate kinase 1 (Homo sapiens), Q92551; IP6K1 kinase, ADP-Glo luminescence, 2 h; stronger effect = lower value; activity change, % (series mostly up to about 58 µM); 140,000 tested, 0.81% active; AID 1645851, 2021; in the data active = activity change below about -25%
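ADP-Glo luminescence measures ADP made by human IP6K1 during a 2 h RT reaction with ATP/IP6 (mix at 1.3 mM/130 uM); top library doses 57.5 and 19.1 uM final.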
SNCA viab count: GF-AFC viability counterscreen for inhibitors of alpha-synuclein gene (SNCA) expression; Potency, µM (doses to about 57.1 µM), usual class: cytotoxic; 150,000 tested, 0.12% active; AID 1671193, 2021; HEK-293-SNCA-luc viability, GF-AFC fluorescence, 24 h; note: nearly all actives have a fitted effect of over 30% in size
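HEK-293-SNCA-luc cells (1500/well) plated 24 h, then exposed 24 h to a dilution series; GF-AFC added 30 min at 37C, fluorescence 405/540 nm; normalised to medium-only and DMSO wells, Hill fit.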
SNCA expr inh: Primary qHTS assay for inhibitors of alpha-synuclein gene (SNCA) expression | HEK-293 SNCA-luciferase knock-in, luminescence, 24 h | Potency, µM (series often up to 57.2 µM), usual class: inhibitors | 140,000 tested, 0.17% active | AID 1671194, 2021; note: nearly all actives have a fitted effect of over 45% in size
KDM5B inh: Primary screen for KDM5B Histone Demethylases FDH-coupled qHTS. Lysine-specific demethylase 5B (Homo sapiens), Q9UGL1. KDM5B demethylase, FDH-coupled NADH fluorescence (FDH is formaldehyde dehydrogenase). Potency, µM (titrated, usually from 57.7 µM), usual class: inhibitors. 220,000 tested, 2.6% active. AID 1347165, 2019; note: nearly all actives have a fitted effect of over 70% in size
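Inhibition is measured as reduced NADH fluorescence generation from FDH coupling to formaldehyde release. Truncated KDM5BΔAP at 200 nM final acts on H3K4me3 peptide (12.5 µM in substrate mix) in pH 7.5 HEPES buffer with Tween-20, 30 min, room temperature.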
Numbers stand for hits; n = inactive; u = inconclusive; x = no result given; ! = not active in a repeat; [ ] = another dose, or the depositor's remark. Most compounds without a hit are left out; they make up all but 2.9% or so of the library. Unless noted, calls come from the whole dose curve; as a rule, active = well fitted curve in the direction sought with a large enough effect; inconclusive = small, poorly fitted or top-dose-only effect, or another doubt; inactive = no such curve, though single readings can be large; an effect the other way counts as inactive or inconclusive.

SMILES	IP6K1 inhibitor	SNCA viab count	SNCA expr inh	KDM5B inh
Cc1noc([C@@H](C)NC(=O)Nc2ccc(Cl)cc2)c1C(=O)O	n	n	n	40µM
c1ccc(CN2C[C@@H]3C[C@H]2CN3Cc2cn(-c3ccccc3)nn2)cc1	n	n	n	n
COc1ccc(-c2cc(N3CCCC(NC(=O)c4cccc(OC)c4)C3)n[nH]2)cc1 (stereo not drawn)	n	n	n	n
CCC(C)NC(=O)C(NC(=O)c1cccc(C)c1)C1CCN(C(=O)c2ccccc2F)CC1 (stereo not drawn)	n	n	n	u
CCCCC12CN3CC(C)(CN(C1)C(=O)c1ccccc1C3=O)C2=O	x	x	x	n
COc1cccc(CN2CCC3(CC2)CN(c2ncccn2)CC3CO)n1 (stereo not drawn)	n	n	n	22µM
Cc1ccc(-c2nc3ccccc3o2)cc1NC(=O)c1ccc([N+](=O)[O-])o1	x	x	x	n
CSc1cccc(NC(=O)c2cc3c(N4CCCC4)nc(C)cn3n2)c1	n	n	n	n
O=C(NCCc1csc(-c2ccncc2)n1)C1CNCCO1 (stereo not drawn)	n	n	n	28µM
CN1CCN(c2cc(=O)c3ccnc(-c4ccc(CO)cc4)c3o2)CC1	n	n	n	35.5µM
CC(C)n1cc(-c2cc(C(=O)N(C)Cc3cccnc3)c3cc(F)ccc3n2)cn1	n	n	n	25µM
O=c1c2nc(Nc3cccnc3)ccc2ncn1-c1ccc(F)cc1F	n	n	n	n
Cc1sc(-n2c(C)cc(/C=N/O)c2C)c(C(=O)O)c1C	x	x	x	n
O=c1cc(-c2ccncc2)oc2c(-c3cccc(CO)c3)nccc12	n	n	n	35.5µM
COc1ccc(-c2ccc3ncc(Nc4cccnc4OC)n3n2)cc1OC	n	n	n	22µM
FC(F)(F)Oc1cccc(CN2CCC[C@H]2c2nc(-c3ccc(N4CCOCC4)nc3)no2)c1	n	n	n	28µM
O=C1c2cnc(-c3cc4ccccc4o3)nc2OCCN1CC1CC1	n	n	u	n
COc1ccc(N2CC(c3noc(-c4ccc5c(c4)OCO5)n3)CC2=O)cc1OC (stereo not drawn)	n	n	n	u
Cn1cccc1CN1CCC2(CC1)CC(=O)c1ccccc1O2	n	n	n	25µM
CC(C)NC(=O)c1nc(-c2ccsc2)c2cnccn12	n	n	n	40µM
COc1cccc(-c2cc(-c3cccs3)nc3c(C)noc23)c1	n	n	n	u
NS(=O)(=O)c1ccc(CNc2nccc(-c3cccnc3)n2)cc1	n	n	u	32µM
CN1CCN(c2ccc(-c3noc([C@@H]4CCCN4CCCc4ccccc4)n3)cn2)CC1	n	n	n	32µM
COc1ccc(/C=C/c2ccc3c(c2)C(=O)N2C[C@@H](NC(=O)CC(C)(C)CC(=O)O)C[C@H]2C(=O)N3)cc1	n	n	n	22µM
COc1cc(F)cc(-c2ncc3c(n2)OCCN(C)C3=O)c1	n	n	n	35.5µM
SMILES	IP6K1 inhibitor	SNCA viab count	SNCA expr inh	KDM5B inh
O=C(Cc1c[nH]c2ncc(-c3ccc(F)cc3)cc12)N1CCOCC1	n	n	n	28µM
C[C@]1(CO)[C@H]2Cc3sc(NC(=O)c4ccc(F)cc4)nc3[C@@H](CC(=O)Nc3ccccc3)[C@]2(C)CC[C@H]1O	n	n	n	32µM
COc1ccc(C2Cn3cnc(-c4nc(-c5ccc(OC)c(OC)c5)no4)c3CO2)cc1 (stereo not drawn)	n	n	n	n
Cn1nc(C2CCNC2)c2c(C(=O)N3CCOCC3)cc(C3CC3)nc21 (stereo not drawn)	n	n	n	89µM
COC(=O)[C@@H]1Cc2c([nH]c3ccccc23)[C@H]2C[C@@H](NCc3ccccc3)C[C@@H](c3ccccc3F)N21	n	n	u	4.5µM
CC(=O)Nc1cc(C(=O)N(C)Cc2ccco2)c2ccc(C)nc2c1	n	n	n	u
CCCNC(=O)Cc1csc2nc(C)c(-c3cc(C)n(-c4cc(Cl)ccc4C)n3)c(=O)n12	n	n	n	28µM
O=C(/C=C/c1cccc(S(=O)(=O)Nc2ccccc2)c1)NO	n	n	x	x
CCCCc1c(C)nc(N2CCN(c3ccccc3F)CC2)[nH]c1=O	x	x	x	n
O=C(Cc1c[nH]c2ncc(-c3ccccc3)cc12)NC1CC1	n	n	n	u
Cc1noc(-c2cccn3c(CNC(=O)c4cc(F)cc(F)c4)nnc23)n1	n	n	n	u
c1cncc(-c2ccnc(NCC(c3cccnc3)N3CCCCC3)n2)c1 (stereo not drawn)	n	n	n	32µM
CCOc1ccc(NC(=O)c2ncoc2-c2cccc(Cl)c2)cc1	x	x	x	n
CNC(=O)c1cccc(NC(=O)C2CCCCC2)c1	x	x	x	n
CCCNC(=O)Cc1csc2nc(C)c(-c3cc(C)n(-c4ccccc4CC)n3)c(=O)n12	n	n	n	u
COc1cc(F)cc(-c2ncc3c(n2)OCCN(Cc2ccc(F)cc2F)C3=O)c1	n	n	n	u
CCN(CC)C(=O)c1c(C)sc2ccn(Cc3ccc(F)cc3)c(=O)c12	n	n	n	25µM
O=C(C1CC1)N1CCC2(CC1)CCN(Cc1cccs1)c1ccccc1O2	n	n	n	n
Cc1cc(N)ccc1[N+](=O)[O-]	x	x	x	n
COc1ccc(-c2ccc(Cn3ccnc3)cn2)c2ccc(C)nc12	n	n	n	25µM
O=C(c1ccccc1F)N1CCN(c2ccc3nnc(C4CC4)n3n2)CC1	n	x	x	x
Cc1ccccc1C(=O)Nc1cccc(-c2nnc(SCC(=O)N3CCc4ccccc43)n2C)c1	x	x	x	n
CC(C)NC(=O)c1nc(-c2ccsc2)c2ccccn12	n	n	n	112µM
O=C(NCc1ccc(Cl)cc1)c1ccc2cc[nH]c2n1	n	n	n	112µM
CCN1CCN(Cc2ccc(NC(=O)c3ccc(C)c(NC(=O)c4cncc(-c5cccs5)c4)c3)cc2C(F)(F)F)CC1	n	u	x	x
SMILES	IP6K1 inhibitor	SNCA viab count	SNCA expr inh	KDM5B inh
O=C(NCCN1CCCCC1)c1ccc(N2CC3CC(C2)[C@H]2CCCC(=O)N2C3)nc1 (stereo partly drawn)	n	n	n	n
Cc1nc(N=Nc2ccc(S(=O)(=O)O)cc2S(=O)(=O)O)c(COP(=O)(O)O)c(C=O)c1O	x	n	n	x
Oc1ccccc1CN1CCC[C@H]1c1nc(-c2ccc(N3CCOCC3)nc2)no1	n	n	n	35µM
COC(=O)CNC(=O)N1CCc2c(nc3cc(-c4ccccc4Cl)[nH]n3c2=O)C1	n	n	u	22.4µM
Cc1cccc(S(=O)(=O)N2CCCN(C)c3ccccc32)c1	n	n	n	n
Cn1ccc(NC(=O)[C@@H]2C[C@@H](c3ccc(F)cc3)N([S+](=O)([O-])c3ccccc3)C2)n1	n	n	n	n
Cc1noc(C)c1-c1cc2c(cc(C)n2C)c(-c2ccccc2)n1	n	n	n	n
COc1ccc(-c2ccnc(-c3nnc(C)n3CCN(C)C)c2)cc1OC	n	n	n	28µM
Cc1ccc2c(c1)c(C(=O)N[C@H](c1cnn(C)c1)C1CC(O)C1)nn2C (stereo partly drawn)	n	n	n	28µM
